Calls of active or inactive are those of the source.

In PubChem BioAssay one finds composite z-score, composite Z-score and z-score data, which are given here for five compounds.

One experiment deals with Albumin (Bos taurus) (UniProt P02769). The experiment in a line: bovine serum albumin binders on microarray, profiling panel, artefact control for SMM control protein annotation, biochemical, small-molecule microarray, Alexa647 label, 635/667 nm fluorescence (AID 1118).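 Note: score merges 667 nm emission intensity and signal-to-noise per printed compound spot.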 The following applies: BSA-A647 binding, fluorescence 635 nm, higher = more signal.
Experiment [1] in a line: small-molecule microarray binders of probe aXIP, primary screen, biochemical, NeuroSMM set, 635/667 nm fluorescence (AID 1119).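 Note: probe is the protein aXip251-270 applied at 1 µg/mL to compound-printed slides; binding of probe to printed compounds measured as 667 nm fluorescence plus signal to noise.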 The note with it: higher = more signal, called active from +8 up or from −8 down.
A short description of experiment [2]: small-molecule binders of probe aNOTCH3, primary screen, biochemical, small-molecule microarray, 635/667 nm fluorescence (AID 1120).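 Note: probe is a biotin-tagged antibody raised against NOTCH3 rather than NOTCH3 protein; score merges spot fluorescence near 667 nm with spot signal to noise.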 The following applies: higher = more signal.
A short description of experiment [3]: small-molecule binders of probe aNOTCH2, primary screen, biochemical, small-molecule microarray, 635/667 nm fluorescence (AID 1121).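 Note: score merges feature fluorescence read at 667 nm with its signal to noise.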 The note with it: higher = more signal.
The target of experiment [4] is Carbonic anhydrase 2 (Homo sapiens) (UniProt P00918). In words: CAII small-molecule binders, profiling panel, biochemical, small-molecule microarray, Alexa647-labelled CAII (AID 1122). The note with it: CAII-A647 binding fluorescence, higher = more signal.
Experiment [5] can be described thus: COS7 lysate on small-molecule microarray, probe aHis, 635 nm (AID 1123).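 Note: z-score combines 667nm fluorescence intensity with signal-to-noise per printed compound spot.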 The note with it: COS7 cell lysate, fluorescence, higher = more signal.
Experiment [6] is described as follows: compound binding in COS7 lysate, probe aLAP1, primary screen, cell lysate, small-molecule microarray (AID 1124).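 Note: lysate comes from COS7 cells expressing LAP1 and is applied at 0.3 µg/mL; score merges spot fluorescence near 667 nm with signal-to-noise over triplicate slides.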 The following applies: probe aLAP1, fluorescence, higher = more signal.
For the next experiment, the system named is Sam68 (KHDRBS1). In words: Sam68 small-molecule binders, primary screen, biochemical, small-molecule microarray, 635 nm fluorescence (AID 1125).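 Note: score merges 667 nm channel intensity with signal to noise over triplicate slides.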 The note with it: small-molecule microarray binding, higher = more signal.
In experiment [7] the test system is Chordin-like protein 2 (CHRDL2). In words: CHRDL2 small-molecule binders, primary screen, biochemical, small-molecule microarray, 635 nm fluorescence (AID 1126).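 Note: printed compound slides probed with Chrdl2 protein at 4 µg/mL for 1 h at 4 C; score merges 667 nm emission intensity with signal to noise over three replicate slides.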 The following applies: small-molecule microarray binding, fluorescence 635 nm; higher = more signal.
Experiment [8] concerns the target Concanavalin-A (Canavalia ensiformis) (UniProt P02866). The experiment in a line: ConA small-molecule binders, primary screen, artefact control for SMM control protein annotation, biochemical, small-molecule microarray, Alexa647 label, 635 nm (AID 1127).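 Note: z combines 667 nm emission intensity with signal-to-noise across three replicate slides.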 The following applies: ConA-A647 binding fluorescence, higher = more signal.
Experiment [9] can be described thus: anti-His antibody binders, primary screen, artefact control for SMM control protein annotation, biochemical, small-molecule microarray, 635 nm fluorescence (AID 1128).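 Note: score merges feature fluorescence with signal-to-noise for each printed compound spot.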 The note with it: anti-His Alexa647 antibody binding, higher = more signal.
Experiment [10] relates to Human papillomavirus type 1a E7 protein (residues 1-88). In words: HPV1a E7 small-molecule binders, primary screen, biochemical, small-molecule microarray, residues 1-88, 635 nm (AID 1129). The following applies: small-molecule microarray binding, fluorescence 635 nm; higher = more signal.
The target in experiment [11] is Focal adhesion kinase 1 (Homo sapiens) (UniProt Q05397). The experiment in a line: small-molecule microarray binders of FAK, primary screen, biochemical, 635/667 nm fluorescence, BSA, DTT (AID 1130).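 Note: composite of spot emission at 667 nm and signal to noise over triplicate slides.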 The following applies: PTK2 binding, 635 nm fluorescence, higher = more signal.
Experiment [12] concerns Fibrinogen (Alexa647-labelled). In words: fibrinogen binders on compound microarrays, profiling panel, artefact control for SMM control-protein annotation, biochemical, small-molecule microarray, 635/667 nm fluorescence (AID 1131).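 Note: z-score merges 667 nm fluorescence with per-spot signal-to-noise over triplicate slides.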 The following applies: fibrinogen-A647 binding fluorescence, higher = more signal.
Experiment [13] addresses Follistatin (Homo sapiens) (UniProt P19883). The experiment in a line: follistatin binders on small-molecule microarrays, primary screen, biochemical, small-molecule microarray, 635/667 nm fluorescence (AID 1132). The following applies: FST binding, 635 nm fluorescence, higher = more signal.
Experiment [14] deals with Fibroblast growth factor 2 (Homo sapiens) (UniProt P09038). In words: FGF2 binders on small-molecule microarrays, primary screen, biochemical, small-molecule microarray, 635/667 nm fluorescence (AID 1133). The note with it: small-molecule microarray binding, FGF2, fluorescence 635/667; higher = more signal.
A short description of experiment [15]: mitochondrial membrane potential change in A549 cells, profiling panel, cell-based, JC-1 fluorescence, basal, 24 h, 100 nL (AID 1138).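 Note: A549 lung adenocarcinoma cells under basal conditions with no added stimulus; test concentration not given here.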 The following applies: higher = more signal.
A further experiment relates to Lefty1. In words: Lefty1 binders on small-molecule microarrays, primary screen, biochemical, small-molecule microarray, 635/667 nm fluorescence (AID 1139). The following applies: small-molecule microarray binding, fluorescence 635/667; higher = more signal.
Experiment [16] has as its system wheat germ agglutinin (Triticum aestivum), Alexa647-labelled. The experiment in a line: wheat germ agglutinin binders on compound microarrays, profiling panel, artefact control for SMM control-protein annotation, biochemical, small-molecule microarray, 635/667 nm fluorescence (AID 1140).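 Note: score merges 667 nm feature emission with signal to noise over triplicate slides.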 The following applies: WGA-A647 binding, 635 nm fluorescence, higher = more signal.

Experiment [17] concerns the target Luciferin 4-monooxygenase (Photinus pyralis) (UniProt P08659). In words: firefly luciferase enzyme inhibitors, primary screen, biochemical, luminescence, purified enzyme, 2006 set (AID 1141).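 Note: cell-free assay with purified firefly luciferase at 100 ng per well in PBS; test concentration not given here.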 The following applies: SteadyGlo luminescence, 30 min, higher = more signal, called active from +8 up or from −8 down.

Sequence of Luciferin 4-monooxygenase (Photinus pyralis) (P08659 whole entry, looked up): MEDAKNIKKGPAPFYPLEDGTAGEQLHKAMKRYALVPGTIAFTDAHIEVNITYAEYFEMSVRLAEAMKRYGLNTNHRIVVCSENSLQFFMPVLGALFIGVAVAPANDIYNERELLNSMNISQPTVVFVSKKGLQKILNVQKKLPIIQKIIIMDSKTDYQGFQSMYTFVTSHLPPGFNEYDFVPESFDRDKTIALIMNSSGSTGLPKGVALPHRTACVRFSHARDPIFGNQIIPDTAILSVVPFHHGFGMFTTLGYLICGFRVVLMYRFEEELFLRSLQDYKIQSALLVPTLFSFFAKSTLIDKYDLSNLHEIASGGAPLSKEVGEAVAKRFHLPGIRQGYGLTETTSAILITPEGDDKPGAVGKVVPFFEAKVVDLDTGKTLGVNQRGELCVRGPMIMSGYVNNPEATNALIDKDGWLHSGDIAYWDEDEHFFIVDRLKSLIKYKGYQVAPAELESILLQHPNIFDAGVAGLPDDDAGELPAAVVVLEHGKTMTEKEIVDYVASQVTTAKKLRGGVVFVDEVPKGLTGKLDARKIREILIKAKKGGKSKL
Sequence of Albumin (Bos taurus) (P02769 whole entry, looked up): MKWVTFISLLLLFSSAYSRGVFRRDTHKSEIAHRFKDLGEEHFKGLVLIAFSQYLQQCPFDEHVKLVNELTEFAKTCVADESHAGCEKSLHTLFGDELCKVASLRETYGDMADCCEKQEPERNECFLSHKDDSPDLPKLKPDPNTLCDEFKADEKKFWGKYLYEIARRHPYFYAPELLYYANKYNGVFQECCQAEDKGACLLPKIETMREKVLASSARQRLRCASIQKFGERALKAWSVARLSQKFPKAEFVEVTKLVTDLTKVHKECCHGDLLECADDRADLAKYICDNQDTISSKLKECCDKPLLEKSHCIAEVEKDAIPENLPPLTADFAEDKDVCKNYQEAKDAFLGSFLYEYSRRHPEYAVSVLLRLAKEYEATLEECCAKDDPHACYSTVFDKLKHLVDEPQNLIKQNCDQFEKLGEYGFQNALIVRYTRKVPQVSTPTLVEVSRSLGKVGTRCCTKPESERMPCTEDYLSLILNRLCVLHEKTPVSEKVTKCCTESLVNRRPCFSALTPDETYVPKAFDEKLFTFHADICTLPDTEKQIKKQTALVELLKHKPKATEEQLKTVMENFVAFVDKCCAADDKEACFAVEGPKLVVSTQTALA
Sequence of Follistatin (Homo sapiens) (P19883 whole entry, looked up): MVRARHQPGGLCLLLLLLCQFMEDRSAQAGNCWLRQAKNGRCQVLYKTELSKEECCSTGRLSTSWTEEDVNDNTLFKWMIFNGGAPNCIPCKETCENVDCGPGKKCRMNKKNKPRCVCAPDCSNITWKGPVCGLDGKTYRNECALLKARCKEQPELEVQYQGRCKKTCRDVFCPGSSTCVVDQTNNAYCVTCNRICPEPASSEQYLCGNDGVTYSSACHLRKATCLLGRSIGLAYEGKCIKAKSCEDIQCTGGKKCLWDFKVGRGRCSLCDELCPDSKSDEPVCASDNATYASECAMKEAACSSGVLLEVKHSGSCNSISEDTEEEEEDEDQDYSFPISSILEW
Sequence of Concanavalin-A (Canavalia ensiformis) (P02866 whole entry, looked up): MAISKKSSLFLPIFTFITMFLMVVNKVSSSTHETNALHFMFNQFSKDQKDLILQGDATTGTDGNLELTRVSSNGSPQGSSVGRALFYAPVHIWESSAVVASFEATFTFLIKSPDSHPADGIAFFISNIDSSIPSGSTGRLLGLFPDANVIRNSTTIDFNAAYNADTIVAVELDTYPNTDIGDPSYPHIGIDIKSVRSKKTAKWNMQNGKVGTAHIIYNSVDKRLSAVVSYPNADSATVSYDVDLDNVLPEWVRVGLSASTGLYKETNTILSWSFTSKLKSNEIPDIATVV
Sequence of Focal adhesion kinase 1 (Homo sapiens) (Q05397 whole entry, looked up): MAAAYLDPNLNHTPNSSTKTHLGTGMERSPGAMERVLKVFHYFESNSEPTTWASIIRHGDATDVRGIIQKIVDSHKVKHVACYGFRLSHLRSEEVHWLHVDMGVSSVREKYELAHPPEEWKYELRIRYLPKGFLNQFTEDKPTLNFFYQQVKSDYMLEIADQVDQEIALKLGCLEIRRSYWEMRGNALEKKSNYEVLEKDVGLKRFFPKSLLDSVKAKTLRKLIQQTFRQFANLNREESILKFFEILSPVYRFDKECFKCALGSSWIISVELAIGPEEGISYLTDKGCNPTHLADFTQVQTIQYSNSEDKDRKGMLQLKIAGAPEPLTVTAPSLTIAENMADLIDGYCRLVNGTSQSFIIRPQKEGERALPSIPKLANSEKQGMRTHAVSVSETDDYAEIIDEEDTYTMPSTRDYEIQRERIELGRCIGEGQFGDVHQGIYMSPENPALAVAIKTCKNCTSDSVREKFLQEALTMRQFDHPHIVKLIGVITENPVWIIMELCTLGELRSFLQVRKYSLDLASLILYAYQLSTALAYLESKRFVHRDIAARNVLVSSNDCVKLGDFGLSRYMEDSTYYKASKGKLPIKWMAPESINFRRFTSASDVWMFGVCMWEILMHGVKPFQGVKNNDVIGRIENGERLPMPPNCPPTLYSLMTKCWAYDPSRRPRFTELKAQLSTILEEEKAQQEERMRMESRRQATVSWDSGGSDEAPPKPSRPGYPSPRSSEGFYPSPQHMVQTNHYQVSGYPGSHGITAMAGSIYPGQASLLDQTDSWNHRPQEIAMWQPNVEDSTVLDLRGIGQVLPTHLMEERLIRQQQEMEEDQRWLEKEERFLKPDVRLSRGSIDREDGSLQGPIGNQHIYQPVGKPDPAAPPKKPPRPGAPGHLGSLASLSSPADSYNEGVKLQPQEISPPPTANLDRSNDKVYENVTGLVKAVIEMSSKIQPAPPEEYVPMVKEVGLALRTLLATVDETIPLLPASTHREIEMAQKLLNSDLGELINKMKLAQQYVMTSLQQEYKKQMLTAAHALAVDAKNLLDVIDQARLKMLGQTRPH
Sequence of Fibroblast growth factor 2 (Homo sapiens) (P09038 whole entry, looked up): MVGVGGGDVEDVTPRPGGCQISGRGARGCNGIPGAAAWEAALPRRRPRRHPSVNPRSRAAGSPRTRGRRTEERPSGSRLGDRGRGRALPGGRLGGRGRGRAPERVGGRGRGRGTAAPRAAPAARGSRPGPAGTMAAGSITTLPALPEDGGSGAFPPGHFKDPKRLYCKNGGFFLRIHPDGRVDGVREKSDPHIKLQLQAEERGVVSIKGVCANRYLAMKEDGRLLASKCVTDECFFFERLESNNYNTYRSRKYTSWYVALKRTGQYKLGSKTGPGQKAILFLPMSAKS

Regarding `Cc1ccc(S[C@]2(C(=O)NCC(F)(F)F)CC(=O)N(Cc3ccccc3Cl)[C@@H]2c2ccc(CO)cc2I)cc1`, the composite z-score with Albumin (Bos taurus) was -0.937; in experiment [2], -0.133; in experiment [3], -0.134; in [4], 0.796; in experiment [5], 1.56; in experiment [6], -0.49. The composite z-score in the experiment with Sam68 (KHDRBS1) was 0.0712; in experiment [7], -1.04; in experiment [8], -0.275; in experiment [9] it was -1.18; in experiment [10] it was -0.0053; in [11], 0.395. Besides, the composite z-score in experiment [12] was -0.563; in experiment [13] it was -0.253; in [14] it was -0.624; in the experiment with Lefty1 it was -0.558; in experiment [16], 1.13. Further, the composite Z-score in experiment [1] is 0.0162 (inactive). In addition, the z-score in experiment [15] was 1.14; in [17] it was -0.289 (inactive).

`O=C1CCCC2OC12C(O)CCc1ccccc1` (stereo not given): the composite z-score with Albumin (Bos taurus) was -0.0592; in [2], -0.0581; in experiment [3], -0.185; in [4], -0.22; in experiment [5] it was -0.324; in experiment [6] it was -0.2. Also, the composite z-score in the experiment with Sam68 (KHDRBS1) was 0.17; in [7] it was 0.594; in [8] it was 0.594; in [9] it was 0.259; in experiment [10], -0.0206; in [11], 0.0538. The composite z-score was 0.558 in [12]; 0.321 in [13]; 0.268 in experiment [14]; 0.279 in the experiment with Lefty1; -0.0681 in [16]. The composite Z-score in experiment [1] was 0.319 (inactive). Moreover, the z-score in [15] is 0.112; in [17] it was -0.443 (inactive).

Turning to `O=C1[C@H]2[C@H]3[C@H](O)[C@H](O)CC(=NOC[C@@H](O)COCc4ccco4)[C@H]3CC[C@H]2C(=O)N1c1cccc(Oc2ccccc2)c1`, the composite z-score in the experiment with Albumin (Bos taurus) is 0.355; in experiment [2] it was -0.304; in experiment [3], -0.133; in experiment [4], 0.364; in experiment [5], -0.607; in [6], 0.137. In addition, the composite z-score was -0.572 in the experiment on Sam68 (KHDRBS1); -0.573 in experiment [7]; -0.785 in experiment [8]; -0.304 in [9]; -0.438 in [10]; -0.112 in [11]. Also, the composite z-score in [12] is -1.32; in experiment [13] it was -0.924; in experiment [14] it was -0.701; in the experiment on Lefty1 it was -0.021; in experiment [16] it was 0.503. The composite Z-score in [1] was -0.705 (inactive). For the same compound, the figures for the z-score in experiment [15] and in experiment [17] were 0.89 and 0.481 (inactive), respectively.

Turning to `COC(=O)CC=C[C@@H](C)[C@@H](C=NO[C@@H](C)c1cc(-c2c(C)cc(C)cc2C)no1)OC`, the composite z-score is -0.387 with Albumin (Bos taurus); -0.161 in experiment [2]; -0.156 in experiment [3]; -0.604 in experiment [4]; -0.556 in [5]; -0.52 in experiment [6]. Besides, the composite z-score with Sam68 (KHDRBS1) was -1.32; in experiment [7] it was -1.36; in experiment [8] it was -0.627; in experiment [9] it was 0.525; in experiment [10], -1.06; in [11] it was -0.688. Further, the composite z-score is -1.47 in [12]; -0.732 in experiment [13]; -1.35 in [14]; -1.43 in the experiment on Lefty1; -1.03 in experiment [16]. In addition, the composite Z-score in [1] was -0.483 (inactive). Moreover, the z-score in experiment [15] is -0.542; in experiment [17], 0.973 (inactive).

For the compound `CC(=O)O[C@H]1C2=C(C(=O)[C@@H]3O[C@@H]31)[C@H]1C(C)O[C@@H]2[C@@]23C(=O)[C@@H]4O[C@@H]4[C@@H](O)C2=CO[C@H](C)[C@@H]13` (stereo not given in full), the composite z-score with Albumin (Bos taurus) was 0.922; in experiment [2], 0.0026; in experiment [3] it was -0.0937; in [4], -0.0716; in experiment [5] it was -0.519; in experiment [6], -0.283. Besides, the composite z-score is -0.113 in the experiment with Sam68 (KHDRBS1); 0.249 in experiment [7]; -0.629 in [8]; 0.0831 in experiment [9]; 0.154 in [10]; -0.0962 in [11]. Also, the composite z-score was -0.735 in experiment [12]; -0.419 in [13]; 0.877 in experiment [14]; 0.0364 with Lefty1; -0.933 in experiment [16]. Moreover, the composite Z-score in experiment [1] is 0.112 (inactive). For the same compound, the z-score in experiment [15] was -1.12; in experiment [17], 0.327 (inactive).
